Source: PubChem BioAssay (National Center for Advancing Translational Sciences (NCATS))
Tau fibril ThT: qHTS for Inhibitors of Tau Fibril Formation, Thioflavin T Binding; Microtubule-associated protein tau (Homo sapiens), P10636; recombinant tau K18 P301L, heparin-induced fibrillization, ThT fluorescence; Potency, µM (top dose mostly 57.4 µM), inactives show top-dose activity, negative = inhibition, most hits filed as inhibitors; 270,000 compounds, 2.1% hits; active = well fitted curve in the direction sought with a large enough effect; inconclusive = small, poorly fitted or top-dose-only effect, or another doubt; inactive = no such curve, though single readings can be large; an effect the other way counts as inactive or inconclusive; also: nearly all actives have a fitted effect of over 55% in size
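Fibril formation assay: tau K18 P301L at 15 uM with trace Alexa 594 label, heparin inducer 20 uM, pH 7 sodium acetate buffer, 37 C for 6 hr; endpoint ThT signal.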
HPGD block: qHTS Assay for Inhibitors of HPGD (15-Hydroxyprostaglandin Dehydrogenase); 150,000 compounds, 4.3% hits; purified HPGD, NADH fluorescence kinetic, PGE2 substrate; 15-hydroxyprostaglandin dehydrogenase [NAD(+)] (Homo sapiens), P15428; AID 894, 2007; Potency, µM, for inactives: at the top dose activity change, negative = inhibition, hits mostly inhibitors
Target sequence (P15428 whole entry, looked up): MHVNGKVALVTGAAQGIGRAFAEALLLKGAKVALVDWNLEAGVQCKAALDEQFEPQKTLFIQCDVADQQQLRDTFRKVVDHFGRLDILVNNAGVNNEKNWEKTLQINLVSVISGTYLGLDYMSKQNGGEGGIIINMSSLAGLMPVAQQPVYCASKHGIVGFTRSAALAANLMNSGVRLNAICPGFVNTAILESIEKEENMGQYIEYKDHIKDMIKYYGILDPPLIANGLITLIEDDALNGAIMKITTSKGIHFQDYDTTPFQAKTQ
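NADH formation kinetics: reaction with 30 uM PGE2 and 1 mM NAD+ (final), 20 nM enzyme, Tris-HCl pH 8 with Tween 20, after 15 min compound preincubation at room temperature. Fluorescence change, last versus first of five reads.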
ALDH1A1 block: qHTS Assay for Inhibitors of Aldehyde Dehydrogenase 1 (ALDH1A1); Aldehyde dehydrogenase 1A1 (Homo sapiens), P00352; Purified ALDH1A1, NADH fluorescence, propionaldehyde substrate; Potency, µM (doses to about 75.3 µM), for inactives: at the top dose activity, negative = inhibition, actives largely listed as inhibitors; 220,000 compounds, 7.3% hits;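 also: plate controls were no enzyme wells and a reference inhibitor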
Target sequence (P00352 whole entry, looked up): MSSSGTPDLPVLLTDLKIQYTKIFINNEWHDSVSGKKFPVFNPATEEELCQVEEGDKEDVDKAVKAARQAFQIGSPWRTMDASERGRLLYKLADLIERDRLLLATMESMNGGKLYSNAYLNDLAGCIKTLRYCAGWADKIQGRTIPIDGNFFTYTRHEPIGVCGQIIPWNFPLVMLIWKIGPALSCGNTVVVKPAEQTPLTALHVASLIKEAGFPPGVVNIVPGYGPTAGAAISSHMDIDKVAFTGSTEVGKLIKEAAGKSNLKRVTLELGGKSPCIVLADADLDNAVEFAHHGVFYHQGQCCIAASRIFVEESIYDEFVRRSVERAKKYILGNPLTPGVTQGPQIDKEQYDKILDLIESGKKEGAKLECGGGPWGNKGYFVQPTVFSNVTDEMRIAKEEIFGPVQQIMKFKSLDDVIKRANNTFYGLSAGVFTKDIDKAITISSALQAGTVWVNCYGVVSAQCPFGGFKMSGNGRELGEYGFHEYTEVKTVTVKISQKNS
Tau fibril FP: qHTS for Inhibitors of Tau Fibril Formation, Fluorescence Polarization; Microtubule-associated protein tau (Homo sapiens), P10636; K18 P301L tau heparin fibrillization, Alexa594 FP, 6 h; Potency, µM (series often up to 57.7 µM), for the others: at the top dose activity, negative = inhibition, most hits filed as inhibitors; 280,000 compounds, 0.39% hits; active = well fitted curve in the direction sought with a large enough effect; inconclusive = small, poorly fitted or top-dose-only effect, or another doubt; inactive = no such curve, though single readings can be large; an effect the other way counts as inactive or inconclusive; also: nearly all actives have a fitted effect of over 55% in size
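FP of Alexa 594-tau after heparin (20 uM) induction. Substrate: human K18 P301L, 15 uM unlabeled, 0.24 uM labeled. Buffer 100 mM sodium acetate pH 7. 6 hr, 37 C.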
JMJD2E inh: qHTS Assay for Inhibitors of Human Jumonji Domain Containing 2E (JMJD2E); Potency, µM (highest dose often 57.1 µM), inactives show at the highest dose activity change, negative = inhibition, hits mostly inhibitors; AID 2147, 2009; Lysine-specific demethylase 4E (Homo sapiens), B2RXH2; JMJD2E catalytic domain, FDH-coupled NADH fluorescence (FDH is formaldehyde dehydrogenase); 230,000 compounds, 1.6% hits;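 also: 0% = wells with enzyme and -100% = buffer wells without enzyme; nearly all actives have a fitted effect of over 50% in size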
Tau fluor cs: Counterscreen qHTS for Inhibitors of Tau Fibril Formation, Fluorescence Polarization; tau K18 P301L Alexa594 fluorescence, heparin fibrillization; Potency, µM (series often up to 57.7 µM), without a hit: at the highest dose activity change, negative = decrease; 280,000 compounds, 0.93% hits; AID 1463, 2008; active = well fitted curve in the direction sought with a large enough effect; inconclusive = small, poorly fitted or top-dose-only effect, or another doubt; inactive = no such curve, though single readings can be large; an effect the other way counts as inactive or inconclusive; also: nearly all actives have a fitted effect of over 55% in size
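Human tau K18 P301L (15 uM unlabeled, 0.24 uM Alexa 594-labeled) in 100 mM sodium acetate pH 7 with 20 uM heparin, 6 hr at 37 C. ThT 30 uM added, 1 hr ambient; Alexa 594 FP and total fluorescence read at 555/632 nm.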
Active calls of the source: *; ? = inconclusive; · = not tested or not shown; [ ] = another dose, or the depositor's remark. The list is not random: actives were taken first. Their share in the collection is about 9.9%. Unless noted, calls follow the shape of the dose curve; as a rule, active = well fitted inhibition curve with a large enough effect (not every such curve was filed as active); inconclusive = small, poorly fitted or top-dose-only effect, or another doubt; inactive = no such curve, though single readings can be large or run the other way. Unless noted, % is scaled to controls: 0 for no effect and ±100 for the full control effect; potency is read from the fitted curve at half-maximal effect.

SMILES	Tau fibril ThT	HPGD block	ALDH1A1 block	Tau fibril FP	JMJD2E inh	Tau fluor cs
COc1ccc2cc(CCNS(=O)(=O)c3ccc(C)cc3)c(=O)[nH]c2c1	-10.0%	·	·	-4.8%	·	-14.9%
C/C(CCC(C)C)=N\NC(=O)COc1ccccc1-c1ccccc1	-4.8%	·	7.08µM*	0.6%	38.4%	0.2%
O=C(Cc1ccc(S(=O)(=O)N2CCCC2)s1)Nc1nc2c(s1)CCCC2	?	-22.4%	10µM*	-12.1%	?	-24.4%
O=C(CCCN1C(=O)c2ccccc2C1=O)Nc1ccccn1	0.6%	1.7%	-3.3%	5.9%	-2.0%	3.6%
CN1CC(c2ccccc2Cl)C2(COc3ccccc3C2=O)C12C(=O)Nc1ccccc12 (stereo not given)	3.7%	?	1.41µM*	-9.4%	-6.5%	-12.1%
CCOc1ccc(N2C(=O)CC(Sc3ccccc3C(=O)O)C2=O)c([N+](=O)[O-])c1 (stereo not given)	?	·	1µM*	-2.8%	-12.5%	-26.5%
Cc1c(Cl)cccc1NC(=O)N1CCC(CN2CCOCC2)CC1	9.9%	·	·	3.5%	·	10.3%
COc1ccc(NC(=O)c2ccco2)cc1NC(=O)c1ccco1	-11.2%	-3.5%	3.8%	0.6%	7.5%	-2.7%
O=C(/C=C/c1cccs1)NC(=S)NNC(=O)c1ccccc1O	14.1µM*	·	?	5.8%	?	?
CCOC(=O)c1c(/N=C/C2C(=O)CCCC2=O)sc(C)c1C	-16.8%	-6.5%	?	-12.1%	-9.7%	-19.8%
O=[N+]([O-])c1ccc(S(=O)(=O)NCc2nc3cccnc3n2Cc2ccccc2Cl)cc1	-7.2%	·	·	10.2%	·	-28.8%
CCOC(=O)N1CCC(N2C(=O)c3ccc(C(=O)NCc4ccco4)cc3C2=O)CC1	-19.2%	-12.5%	11.9µM*	-3.3%	-1.2%	-8.7%
O=C1C2=C(c3ccccc31)[N+](=O)C1CCCCC1N2[O-] (stereo not given)	15.8µM*	-11.0%	?	?	-19.5%	-25.7%
O=Cc1cnc(N2CCCCC2)s1	0.6%	·	3.55µM*	10.1%	1.5%	2.1%
c1ccc(-c2nnc(CSc3nnc(-c4cccs4)o3)o2)cc1	-4.1%	15.8µM*	?	0.7%	3.5%	-7.8%
Cc1ccc(Nc2nc(N/N=C/c3c[nH]c4ccccc34)nc(N3CCOCC3)n2)cc1	?	-22.7%	-5.1%	-7.2%	-0.5%	?
Cc1ccc2cc(CCNC(=O)c3ccc(S(=O)(=O)N4CCCCC4)cc3)c(=O)[nH]c2c1	0.2%	·	14.1µM*	-12.5%	?	-17.4%
COc1cc(NCCCCCCCN)c2ncccc2c1	7.5%	-11.7%	3.55µM*	5.0%	7.8%	-3.0%
Cn1c(N)c(C(=O)COC(=O)CN2C(=O)c3ccccc3C2=O)c(=O)n(C)c1=O	1.7%	2.2%	-4.2%	4.2%	7.5%	3.3%
Nc1c(C(=O)N2CCOCC2)sc(=S)n1-c1ccccc1	-17.0%	11.2µM*	8.91µM*	-5.5%	-4.9%	5.5%
COc1ccc(S(=O)(=O)N2CCC(C(=O)N3CCCC3)CC2)cc1Cl	3.1%	-8.6%	-1.9%	-7.9%	-0.8%	-2.0%
COc1cccc(NC(=S)NCc2cccs2)c1	3.7%	17.8µM*	-9.4%	0.0%	1.4%	4.7%
Cc1ccc(/C=N/n2c(-c3ccco3)n[nH]c2=S)cc1	-13.3%	·	·	11.2%	-5.2%	-18.2%
CCCCOc1ccc(S(=O)(=O)Nc2ccc(NC(C)=O)cc2)cc1	-6.2%	-10.9%	2.1%	8.7%	-3.2%	-20.0%
CCCn1nnnc1SCC(=O)c1ccc2c(c1)OCCO2	-8.5%	-24.0%	3.16µM*	-2.9%	-2.8%	-2.7%
SMILES	Tau fibril ThT	HPGD block	ALDH1A1 block	Tau fibril FP	JMJD2E inh	Tau fluor cs
CCn1c2ccccc2c2cc(NC(=O)CSc3nnc(-c4ccc(OC)c(OC)c4)n3N)ccc21	?	-10.5%	?	13.4%	2.2%	?
c1coc(-c2nn3c(Cn4nnc5ccccc54)nnc3s2)c1	-4.0%	10µM*	10µM*	2.6%	-1.6%	0.2%
N#CC1=C(SCc2ccccc2)NC2=C(C(=O)CCC2)C1c1ccc2c(c1)OCO2 (stereo not given)	-12.8%	-29.1%	?	4.6%	?	?
COCc1cc(C)nc(SCC(=O)Oc2ccccc2)c1C#N	?	·	-9.6%	7.3%	?	-17.2%
COc1ccccc1NC(=O)C1=C(C)Nc2nc(SCc3cc(C)ccc3C)nn2C1c1ccccc1 (stereo not given)	5.5%	·	·	?	·	-2.6%
Cc1ccc(C(=O)Oc2cccnc2)cc1[N+](=O)[O-]	?	-1.5%	-9.0%	5.6%	5.4%	-29.7%
N#C/C(=C\c1ccc(-c2ccc([N+](=O)[O-])cc2Br)o1)C(=O)N1CCN(c2ccccc2)CC1	?	?	11.9%	15.7%	-4.2%	?
COc1ccc(CC(=O)N2CC3(C)CC2CC(C)(C)C3)cc1 (stereo not given)	-5.1%	-29.7%	?	-6.9%	-1.4%	3.6%
CCc1nn(CC(=O)Nc2cccc(C(C)=O)c2)c(=O)c2cc3sccc3n12	8.8%	·	·	10.6%	·	8.4%
CCCC(c1nnnn1CC(=O)OCC)N(Cc1cc2ccc(C)cc2[nH]c1=O)C1CCCC1 (stereo not given)	?	-16.8%	?	-6.9%	?	0.1%
COc1ccc(S(=O)(=O)N2CCOCC2)cc1NC(=O)c1cc2c(s1)CCCC2	-4.4%	?	3.98µM*	-4.1%	-1.5%	-15.4%
COc1ccc(-c2cc(C(=O)Nc3cccc(O)c3)on2)cc1OC	?	·	·	4.1%	·	?
CCCC(=O)NCc1cc(-c2nn(C)c(=O)c3ccccc23)ccc1C	0.5%	17.8µM*	-8.0%	-4.2%	-11.8%	2.2%
NS(=O)(=O)c1ccc(CCNS(=O)(=O)c2ccccc2)cc1	4.9%	·	8.91µM*	1.7%	-1.7%	5.8%
CC(C)c1nc(SCC(=O)N2CCc3ccccc32)n[nH]1	-8.9%	·	0.3%	-3.1%	4.8%	-5.1%
O=C(NC(=S)Nc1cccc(NC(=S)NC(=O)c2ccco2)n1)c1ccco1	-5.7%	·	?	?	-13.0%	-9.5%
COC(=O)c1c(-c2ccc(F)cc2)csc1NC(=O)C1CCCO1 (stereo not given)	?	·	20µM*	5.9%	2.5%	-14.0%
